The panel holds about 83,000 compounds, 20% with a hit somewhere; the sample as a whole holds those more often.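 The test compound was applied at a single concentration to cells in 96-well plates for 48 hours, and percent growth was recorded.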 A number with no mark means an inactive call. Activity calls are given as the source filed them. The calls were made as follows: active = growth percent below 10; inactive = the rest.

The assay concerns HCT-116 colon. Briefly: NCI-60 one-dose screen, 48 h (100 = growth as untreated, 0 = no growth, -100 = all killed). To be noted: 10 µM unless noted.
With `OCCNCCNC(Cc1ccc(Cl)cc1)c1ccccc1` (configuration not stated), the growth was 75.7%.

On to `CC1=C(C(=O)Nc2nc(-c3ccc(Cl)cc3)cs2)[C@H](c2ccc(O)cc2)NC(=O)N1`, for which the growth was 95.4%.

Turning to `O=C(N/N=C\c1cccc([N+](=O)[O-])c1)N/N=C/c1cccc([N+](=O)[O-])c1`, the growth was 108%.

In the case of `CC1C(/C=N/NC(N)=S)C(C#N)(C#N)C1(C#N)C#N` (configuration not stated), the growth was 105%.

For `CN(C)CCCNC(=O)c1cncnc1Nc1ccc(OCc2cccc(F)c2)c(Cl)c1`, the growth was -82% (active).

`C=C1C(=O)O[C@H]2[C@H]1CC/C(COC(=O)/C=C\C(=O)NCc1ccc(Cn3c(=O)sn(CCCl)c3=O)cc1)=C\CC[C@@]1(C)O[C@@H]21`: the growth was 68.7%.

Take `CC1(C)OB(O)c2cc(-c3nc4ccc5[nH]ncc5c4c4c3CCCC4)ccc21`: the growth is 22.7%.

In the case of `N=C(N)c1ccc(-c2ccc(-c3ccccc3)s2)cc1`, the growth was -55.1% (active).

In the case of `COc1ccc(CCN(CC(=O)N(CC(N)=O)C2CCC[C@@H]2OCc2ccccc2)C(=O)CN(C(=O)CN(CCc2ccc(Cl)cc2)C(=O)CN(C(=O)CN(C)Cc2ccccc2F)[C@H](C)C2CCCCC2)[C@H](C)C2CCCCC2)cc1OC` (some centres not stated), the growth is 22.4%.

On to `Cc1nnc(-c2ccc3c(c2)nc(/C=C/c2ccccc2)n3C2CCCCC2)o1`, for which the growth was 64.5%.

As to `Nn1c(=O)c(=O)[nH]c2c(cnn2-c2ccccc2)c1=O`, the growth is 108%.

For `O=C(O)[C@@H](Cc1ccc2ccccc2c1)NC(=O)n1c2ccccc2c2ccccc21`, the growth was 9.76% (active).

The record behind these values is PubChem BioAssay (NCI).
